The source of these data is the OligoGym collection.
Note: reference of the scale not given here.

The first assay has as its target CACNA1S. Briefly: pooled miR-30 sensor sort-seq; sequence = guide strand. The note with it: shRNA.
The sequence TATCTCAGCAAACTGGAGGGGT showed a sensor-assay potency score (higher = more potent) of -0.123. The same measure, in the same setting: the value for ATACTGTACACATTGGCGCTGG was 0.068. The same measure, in the same setting: the value for TTGGTGATCTTGAAGATCCTCA was 0.453; that for TTACCTTCCGTCTTGATCTTGA was 0.578. As for TTGAGGTCCAGTCTTCCCCTGT, the sensor-assay potency score (higher = more potent) was -0.528. On the same count and under the same terms, the value for TTGAGGATCATCTCCAGGGTGA was -0.175. TACACGTAGTAGTAGCCCCTGC came in with a sensor-assay potency score (higher = more potent) of -0.425.

TTGAGCAGGATGTAGTTGCCAC: the sensor-assay potency score (higher = more potent) was -0.202. The same measure, in the same setting: then TCTTGTACTCAGTCTCTCCCTG, with 0.136; and TCTAGTTGCTGCTTCTCCCGGA, with 0.563. On the same count and under the same terms, the value for ATTAGATTCAAACTCATCGATT was -0.846; that for TAGTATGCAAAGTTGGTGCCAC was 0.194.

The sequence TCTGAAGTCCTCAACATCCATG came in with a sensor-assay potency score (higher = more potent) of -1.41. The sequence TTGATCAGCCTCATGACACGGA displayed a sensor-assay potency score (higher = more potent) of 0.698. Consider TTCAGCATCTCCACACAGGGTT, for which the sensor-assay potency score (higher = more potent) turned out to be 0.136. The same measure, in the same setting: then TTGATCTTGAGTGCCGTGCGGA, with -0.578; and TAGTAGTATGCAAAGTTGGTGC, with -0.181. For the sequence TTGGACAAGTCGGTGCACCTGA, the sensor-assay potency score (higher = more potent) amounted to 0.00785. The same measure, in the same setting: the value for TTCATCAGCATCTCAGTGGTGA was 0.298.

Sequence TTCCAGGAAGTTGTCCACCTGG gave a sensor-assay potency score (higher = more potent) of -0.276. In the case of TACATCTTCATCAGCATCTCAG, the sensor-assay potency score (higher = more potent) is -0.408.

Consider TTGAGGACAATCTCCACAGTGA, for which the sensor-assay potency score (higher = more potent) was -0.144. Sequence TTGTCGAAGTGGAAGTCGCTGT yielded a sensor-assay potency score (higher = more potent) of -0.229. The same measure, in the same setting: the value for TTTAAGGATCTGATTTCTCATG was -1.14.

A further assay deals with CACNA2D4. Described as above. The note with it: shRNA.
As for TTGGAGATCAGAATGAACCCGT, the sensor-assay potency score (higher = more potent) stood at 0.657. Still for that read-out and setting: the value for TCAGGTGTCAGGAACTTCCTGT was 0.631; that for TCTGTGATGCAGTAGATCCAGT was -0.578; that for TTTATACCTGGATAGATCCTGA was -0.0984. Same read-out and setting: the value for TTATACTTCTCAAACACCGGCT was -0.014; that for TTCCAGAGGAATCTTGGCCTGT was 0.14. Same read-out and setting: then TTTGACTTCTGTCGCCTCCTGC, with -0.115; and TAATAGTCGAACACCAGGGATT, with -1.39.

Regarding TTGTTGTCGATGACGAAGCAGT, the sensor-assay potency score (higher = more potent) was -0.871. Still for that read-out and setting: then TCGATTGTCTCGGTCCGCCTGG, with -0.412. On the same count and under the same terms, the value for TATACTTCTCAAACACCGGCTC was -0.108; that for TTGTAATAGTCGAACACCAGGG was -0.554.
